From ChEMBL document CHEMBL4513216, “Probing the Open Global Health Chemical Diversity Library for Multistage-Active Starting Points for Next-Generation Antimalarials” (ACS Infect Dis, 2020)
Among all 65,000 compounds or so, about 2,100 (3.2%) showed an effect of 50% or more. The median lay at about -52%. The sample as a whole holds a higher share of strong results than the screen did.

System: Plasmodium falciparum
Test: Screen against P. falciparum Asexual Blood Stage (ABS), at 5uM
Format: functional, Dd2
Settings: tested at 5 uM

SMILES | INHIBITION [%]
CC(C)n1c(C2CCCN(CC(N)=O)C2)nc2ccccc21 (stereo unspecified) | -23.5
COc1ccc(CN2C[C@@H]3CN(Cc4cccnc4)CCO[C@@H]3C2)cc1 | -76.4
COc1cccc(-c2cc(NCC(=O)O)nc3[nH]ccc23)n1 | -47
COc1cccc(C(NCc2ccc(SC)cc2)c2nccn2C)c1 (stereo unspecified) | 65.5
O=C(NCCN1CCC(c2cccs2)CC1)c1ccccc1C(F)(F)F | 34.2
COCC(=O)N1CCC2(COCc3cnc(N4CCOCC4)nc32)C1 (stereo unspecified) | -38
c1ccc(C2CCCN(c3ncnc4c3CCNC4)CC2)cc1 (stereo unspecified) | 61.2
COc1cc(OC)cc(C(=O)Nc2ncnc3c2CCC3)c1 | -80.8
O=C(O)c1cc(-c2ccoc2)cc(S(=O)(=O)NC2CC2)c1 | -132
Cc1cc(C)n(C2CN(CC(=O)N(C)Cc3ccsc3)C2)n1 | 26.5
Cc1cccc2c1OCCC2NCc1c(C)nn(C)c1N(C)C (stereo unspecified) | 0.635
Cc1nc(C)n(CC2CCCN2Cc2nc(-c3cccs3)no2)n1 (stereo unspecified) | 23.3
COc1cc(CNCCc2cnn(C)c2)cc2c1OCO2 | -26.5
COc1ccc(F)c(-c2cc(C)nc(N)n2)c1 | -23.9
CS(=O)(=O)CCNC(=O)c1ccc(-c2ccco2)[nH]c1=O | -78.3
CCOCCN1CCN(C=C2NN=C(c3occc3C)O2)CC1 | -7.75
CC(=O)N(Cc1ncc(C(C)C)o1)C1CCN(CCC#N)C1 (stereo unspecified) | 57
Cc1cc(NC(=O)CN2CCCC2Cn2nc(C)nc2C)n(C)n1 (stereo unspecified) | -142
Cc1cc2n(n1)CC(CNC1CCN(Cc3ccncc3)CC1)CN2 (stereo unspecified) | -0.937
Cc1cc(C)c2nc(C)c(C(=O)N3CCC(CCN(C)C)CC3)cc2c1 | -87.5
Nc1cc(N2CCC(c3cc(Cc4ccccc4)n[nH]3)CC2)ccn1 | 11.1
COc1cccc(CN2CCCCCC2c2cccc(C)c2)c1O (stereo unspecified) | 57.5

SMILES | INHIBITION [%]
O=C1CC2(CCNCC2)C(=O)N1Cc1ccc(F)cc1 | -53.4
O=C(NC1CCCC1)c1ccnc(C2CCNCC2)c1 | -131
Cc1ccc(CN2Cc3nccn3CC(Cn3cccn3)C2)s1 (stereo unspecified) | -26.9
O=C(COc1coc(CN2CCSCC2)cc1=O)c1ccccc1 | -95.1
CSc1ccc(CN(C)C(=O)c2cc3c([nH]c2=O)CCCC3=O)cc1 | -31.6
CC1COC2(CCN(C(=O)Cc3ccncc3)CC2)C1 (stereo unspecified) | -78.3
COCCNc1nc2c(c(NCC3CCOC3)n1)CCNCC2 (stereo unspecified) | -47.9
CCN1CCN(C(=O)c2cc(NC(=O)c3ccccc3)n(C)n2)CC1 | -98
CSc1nccc(N2CCC(NCCN3CCOCC3)CC2)n1 | -47.4
COc1c(CNC2(c3ccc(Cl)cc3)CCC2)c(C)nn1C | 60.5
CC(C)Nc1ncc(-c2csc(NC(=O)C[C@H]3COCCN3)n2)cn1 | -130
O=C(N[C@@H]1CCCNC1)C1(Oc2ccc(Cl)cc2)CCNCC1 | -14.3
Cn1nc2c(cc1=O)CN(Cc1coc(-c3ccccc3)n1)CC2 | -138
Cc1ncc(CN(C)CC(O)c2ccc(Br)cc2)s1 (stereo unspecified) | 22.6
Cc1ccc2c(c1)CCC2NCc1c(C)nn(C)c1N1CCOCC1 (stereo unspecified) | 64.2
Cc1nc(CO[C@@H]2CN(Cc3cnn(C)c3)[C@@H]3COC[C@@H]32)cs1 | -12.8
Cc1noc(C2CCCN2C(=O)C2CCC2)n1 (stereo unspecified) | -24
CC1CCC(NCCNC(=O)c2cccs2)CC1 (stereo unspecified) | 63.7
CSCCCN1CCCC(Cn2ccnc2)C1 (stereo unspecified) | -62
NC(=O)CN1CCC(NC(=O)COc2ccc(Cl)c(Cl)c2)CC1 | -138
CSCC[C@H](N)c1nnc(SCC(=O)Nc2ccc(Br)cc2)o1 | -102
CC(C(=O)Nc1ccccc1F)S(C)(=O)=O (stereo unspecified) | -75.4

SMILES | INHIBITION [%]
COc1ccccc1N1CCC(CNCc2cccc(OC)c2OC)C1 (stereo unspecified) | 57
O=C(C1CC1)N1CCc2ccccc2C12CCNCC2 | -55.8
CCNC(=O)[C@@H]1C[C@@H](N)CN1Cc1ccc(-c2ccccc2C#N)o1 | -71.4
CN(Cc1ccco1)[C@@H]1CN(Cc2ccncc2)C[C@@H]2CCCO[C@@H]21 | 9.86
O=C(c1cn[nH]c1)N1CCC2(CCCN(Cc3ccc(F)c(F)c3)C2)C1 (stereo unspecified) | -25.8
COc1ccc(CN2CCC(C(N)=O)CC2)cc1SC(F)(F)F | 63.5
CC(C)c1cccc(S(=O)(=O)NCCCN2CCC(O)CC2)c1 | 34.2
COc1cc(Cl)cc(CN2CCCC(N3CCOCC3)C2)c1OC (stereo unspecified) | -126
O=C1CO[C@@H]2CN(S(=O)(=O)c3ccccc3F)C[C@H]2N1 | -30.8
CNC(=O)CN1CCCC12CCN(C(=O)c1ccoc1)CC2 | 53.1
CN1CCN(C2COC3(CCN(Cc4ccsc4)CC3)C2)CC1 (stereo unspecified) | -10.7
CN(C)CCn1ccnc1C1CCCN(c2cc(N)ncn2)C1 (stereo unspecified) | -52.8
O=c1[nH]c(N2CCN(C3CC3)CC2)nc2c1cnn2-c1ccccc1 | 50.1
CN1[C@@H](C(=O)NCC2CC2)C[C@@H]2CN(Cc3ccco3)C[C@@H]21 | -99
CN(CC(=O)Nc1cccnc1)C1CCCN(c2cccnn2)C1 (stereo unspecified) | 8.25
CN(Cc1ccco1)[C@@H]1CN(Cc2ccccn2)C[C@@H]2CCCO[C@@H]21 | 31.5
Oc1cccc(CN2CCN(C3CCc4ccccc4C3)CC2)c1 (stereo unspecified) | 14.6
O=C(c1cccs1)N1CCCC2(COCCN(c3cccnc3)C2)C1 (stereo unspecified) | 4.74
CC(NC(=O)NCCCn1cncn1)c1ccncc1 (stereo unspecified) | -85.1
CC(C)CC1CC(=O)Nc2c1cnn2Cc1ccco1 (stereo unspecified) | -129
CN(C)c1ccc(C(=O)N(CCO)CC2CC2)c(F)c1 | -93.3
Cn1cc(N2CC3(CCN(Cc4ccsc4)CC3)OCC2=O)cn1 | -22.1

SMILES | INHIBITION [%]
Cc1cc(CN(C)c2nc(-c3ccccn3)nc3c2CCNCC3)n[nH]1 | 69.2
CNc1cc(N2CCCC2CNCc2ccco2)ncn1 (stereo unspecified) | -103
OCCN1CCC2(CCc3cc(-c4ccoc4)ccc32)CC1 | 61.2
Cc1cc(C(=O)NCC(F)(F)F)c2c(C3CCNCC3)noc2n1 | -42.4
CN(Cc1ccco1)[C@@H]1CN(Cc2ccoc2)C[C@@H]2CCCO[C@@H]21 | 60.3
Cc1ccc(-c2noc(CN3CCOC(Cn4cccn4)C3)n2)cc1 (stereo unspecified) | -105
CCC(=O)N1CCC2(CC1)C(c1cccnc1)CC(=O)N2CCOC (stereo unspecified) | -104
CC(=O)N1CCC2(CCCN(C(=O)CCN3CCCCC3)C2)C1 (stereo unspecified) | -141
O=C(CO)N1CCCC2(CCN(c3ccsc3)C2=O)C1 (stereo unspecified) | -104
CN1CCN(c2ccccc2CNC(=O)CSC(F)(F)F)CC1 | 67.3
Cc1cc(C)cc(N2CCN(C(=O)CCN3C[C@H]4CC[C@@H]3C4)CC2=O)c1 | 62.1
CCc1cc(N2C[C@H](C3CC3)[C@@H](N)C2)nc(N2CCOCC2)n1 | -73.7
c1cc(NCc2ccncc2)nc(C2CCCNC2)c1 (stereo unspecified) | -2.22
Cn1cc(CNC2CCCOc3c(Cl)cccc32)cn1 (stereo unspecified) | 20.3
Cc1cccc(CN2CCc3nnc(CN4CCCC4=O)n3CC2)n1 | -48.8
COc1cc(-c2cccc3c2OC(CN)C3)cc(OC)c1OC (stereo unspecified) | 46.9
Cc1cc(NC(=O)NCc2cccnc2OC2CCCC2)n(C)n1 | -37
CNC(=O)c1cn2cc(-c3ccccc3Cl)n(CC3CC3)c(=O)c2n1 | 54.7
Cc1cc(CN(C)CC2CCCN(CCc3ccc(Cl)cc3)C2)[nH]n1 (stereo unspecified) | -65.3
CCn1ccnc1CN1CCCN(C(=O)COC2CCCCC2)CC1 | -84.3
OC1(CN2CCCCC2)CCN(Cc2c[nH]c(CC3CCCC3)n2)C1 (stereo unspecified) | 54.6
Cc1cc(C2CCCN(CCC(=O)N3CCc4ccccc43)C2)n[nH]1 (stereo unspecified) | 62.9

SMILES | INHIBITION [%]
NCC1CN(C(=O)c2cccc(-n3cccn3)c2)CCO1 (stereo unspecified) | -21.2
c1coc(-c2nnc(CN3CCCC(CN4CCCCCC4)C3)o2)c1 (stereo unspecified) | -67.1
CCN(C)C[C@@H]1CN(S(=O)(=O)c2ccc(C#N)cc2)C[C@@H]1CO | 15.5
CCc1ccc(CN2Cc3nccn3CC(CN3CCOCC3)C2)o1 (stereo unspecified) | -23.9
Cc1cc(C)c2cc(CNCc3ccc(C)o3)c3nn(C)c(=O)n3c2c1 | 63.9
CCS(=O)(=O)N[C@H]1CN(CC(C)(C)N2CCOCC2)C[C@@H]1C1CC1 | -11.1
O=C(NCCc1ccn(-c2ccccc2)n1)N1CCSCC1 | -122
COc1cc(CN2CCCC(Nc3cccc(F)c3)C2)cc(OC)c1O (stereo unspecified) | 36.9
Cc1nc(C)n(CC2CCCN(CC(=O)Nc3cccnc3)C2)n1 (stereo unspecified) | -133
O=C(Cc1ccc2c(c1)CCO2)N1CCCC1c1noc(C2CC2)n1 (stereo unspecified) | -67.5
O=C1OCCN1CC(=O)N1C[C@@H]2CC[C@H]1CN(Cc1cscn1)C2 | -150
CCN(CC)CC1CN(CCc2ccccc2)Cc2nccn2C1 (stereo unspecified) | 58.7
CCc1ccc(CN2CCCCC2c2n[nH]cc2-c2cc(C)no2)cc1 (stereo unspecified) | 33.5
CC(C)N(C)Cc1cn2c(n1)CN(C(=O)Cc1ccccc1)CC2 | -63.5
Cc1noc(C2CCN(C(=O)c3ccc(NC4CC4)nc3)CC2)n1 | -9.68
O=C(C1CCCC1)N1CCOC(c2nc(-c3ncccn3)no2)C1 (stereo unspecified) | -66.9
CCn1nc(C)c2c1cnn2CCNS(=O)(=O)c1cccs1 | -54.4
Cc1nc(C2(O)CCCNCC2)sc1CCOc1ccccc1 (stereo unspecified) | -48.5
